Test results taken from PubChem BioAssay (EPA / NIEHS).
Inconclusive results are not listed. Activity calls are given as the source filed them. The calls were made as follows: active = hit-call score of the fitted dose curve at least 0.9, where 1 is the maximum; inconclusive = response in the unintended direction; inactive = score below 0.9.

What follows are compounds tested on xenobiotic metabolism (CYP1A1), CYP1A1 (gene 1543) (assay: CLD_CYP1A1_48hr: CellzDirect (CLD) Gene Expression Assay for xenobiotic metabolism (CYP1A1) at 48 hours (AID 2283705)).
Experimental: CLD_48hr is a cell-based, multiplexed-readout assay that uses hepatocyte, a human liver primary cell, with measurements taken at 48 hours after chemical dosing in a 96-well plate.CLD_CYP1A1_48hr is one of 16 assay component(s) measured or calculated from the CLD_48hr assay. It is designed to make measurements of mRNA induction, a form of inducible reporter, as detected with chemiluminescence signals by Quantitative Nuclease Protection Assay (qNPA) technology.Data from the assay component CLD_CYP1A1_48hr was analyzed at the endpoint, CLD_CYP1A1_48hr, in the positive analysis fitting direction relative to DMSO as the negative control and baseline of activity. Using a type of inducible reporter, gain-of-signal activity can be used to understand changes in the reporter gene as they relate to the gene CYP1A1. Furthermore, this assay endpoint can be referred to as a primary readout. To generalize the intended target to other relatable targets, this assay endpoint is annotated to the cyp intended target family, where subfamily is xenobiotic metabolism.
Human hepatocyte cultures were treated daily for two consecutive days with fresh dosing solutions containing appropriate concentrations of the 320 ToxCast chemicals (chemical identities were blinded to CellzDirect and other ToxCast collaborators), vehicle control (0.2% DMSO), and positive control inducers as summarized in Table 1. Due to the large number of treatment groups and chemicals examined, the ToxCast chemicals were divided into two groups (spanning two independent cultures of hepatocytes from separate donor preparations (Hu778: ToxCast plates 1 and 2; Hu776: ToxCast plates 3 and 4). Each preparation of human hepatocyte cultures was treated with respective vehicle control, medium only control, set of six positive controls/reference chemicals for the five hepatic receptor pathways, and a subset of eight of the ToxCast chemicals (indoxacarb, pyrithiobac-sodium, norflurazon, cyhalofop-butyl, methomyl, thiram, acetochlor, and propiconazole). These replicate data, coupled with internal replicates designed within the blinded ToxCast chemical library, provided additional data to evaluate interindividual differences between hepatocyte preparations and their potential impact on chemical profiles.Cell morphology and integrity were evaluated using phase-contrast microscopy as an indicator of hepatocyte cell health (Tyson & Green, 1987). Cultures for each treatment group (i.e., media, vehicle [0.2% DMSO], positive control inducers [multiple concentrations], and the ToxCast chemicals [multiple concentrations]) were observed and cell morphology was assessed relative to vehicle control cultures at each harvest time point (0, 6, 24, or 48 h). […] Images were evaluated at the conclusion of the study to assess changes in cell integrity and account for the effects of chemical exposure on uncharacteristic changes in concentration-dependent gene expression profiles. The results from these determinations of apparent cytotoxicity were annotated (yes/no) alongside the corresponding qNPA data for reference.At the conclusion of each treatment period, hepatocyte cultures (96-well) were washed with 1 volume of HBSS, lysed by addition of 25 ul ArrayPlate lysis buffer (HTG, Tucson, AZ), and 70 ul/well of Denaturation Oil, denatured by incubation at 95C for 10 min, and frozen at approximately -70C until analysis by nuclease protection assay (qNPA) (Roberts et al., 2007). For qNPA analysis, cell lysates were thawed at 50C for approximately 30 min, qNPA probes were added, and samples were incubated at 95C for 10 min to begin the detection process by denaturing the target RNA, dissociating the duplexes and secondary structure hybridization. At the conclusion of the hybridization period, S1 nuclease reagent was added to each sample to digest all nonprotected nucleotides at 50C for 60-90 min. […]
In the case of `CN(C)[C@@H]1C(=O)C(C(N)=O)=C(O)[C@@]2(O)C(=O)C3=C(O)c4c(O)cccc4[C@@](C)(O)[C@H]3[C@H](O)[C@@H]12`, the outcome is reported as “inactive”.
With `CCOP(=S)(OCC)Oc1ccc([N+](=O)[O-])cc1` the AC50 was 3.61 µM (active).
In the case of `CCOP(=S)(Oc1cnc(C(C)(C)C)nc1)OC(C)C` (stereo not given), the AC50 is reported as 3.91 µM (active).
For `CC(C)=CC1C(C(=O)OCN2C(=O)C3=C(CCCC3)C2=O)C1(C)C` (stereo not given), the outcome was “inactive”.
In the case of `CCc1cccc(CC)c1N(COC)C(=O)CCl`, the AC50 is reported as 1.89 µM (active).
In the case of `CCCSP(=O)(OCC)Oc1ccc(Br)cc1Cl` (stereo not given), the outcome is reported as “inactive”.
In the case of `CC1=NNC(=O)N(/N=C/c2cccnc2)C1`, the AC50 is reported as 3.97 µM (active).
With `C=C(C)[C@H]1Cc2c(ccc3c2O[C@@H]2COc4cc(OC)c(OC)cc4[C@@H]2C3=O)O1` the AC50 was 2 µM (active).
In the case of `Nc1nc(N)nc(NC2CC2)n1`, the AC50 is reported as 11.6 µM (active).
In the case of `CCC(=O)Nc1ccc(Cl)c(Cl)c1`, the AC50 is reported as 4.64 µM (active).
For `CON=C(C(=O)OC)c1ccccc1CON=C(C)c1cccc(C(F)(F)F)c1`, the AC50 was 20 µM (active).
For `C[Si](Cn1cncn1)(c1ccc(F)cc1)c1ccc(F)cc1`, the AC50 was 0.727 µM (active).
With `N#CSCSC#N` the AC50 was 7.26 µM (active).
`CCOP(=S)(OCC)Oc1cc(C)nc(C(C)C)n1` was tested, and the AC50 was 4.2 µM (active).
With `CC(COc1ccc(Oc2ccccc2)cc1)Oc1ccccn1` (stereo not given) the outcome was “inactive”.
With `CNC(=O)ON=C(C)SC` the outcome was “inactive”.
With `CCOP(=S)(OCC)Oc1ccc2c(C)c(Cl)c(=O)oc2c1` the AC50 was 1.89 µM (active).
For `CSc1nc(NC(C)C)nc(NC(C)C)n1`, the AC50 was 20 µM (active).
With `CC(C)[C@H](C(=O)O[C@H](C#N)c1cccc(Oc2ccccc2)c1)c1ccc(Cl)cc1` the AC50 was 20 µM (active).
For `FC(F)C(F)(F)OCC(Cn1cncn1)c1ccc(Cl)cc1Cl` (stereo not given), the AC50 was 8.06 µM (active).
For `CCOP(=O)(OCC)Oc1cc(C)nc(C(C)C)n1`, the outcome was “inactive”.
With `COc1ccc(C(=CC(=O)N2CCOCC2)c2ccc(Cl)cc2)cc1OC` the AC50 was 4.77 µM (active).
For `CCOP(=S)(OCC)SCCSCC`, the AC50 was 20 µM (active).
For `C#CC(C)(C)NC(=O)c1cc(Cl)cc(Cl)c1`, the outcome was “inactive”.
For `CCCCSP(=O)(SCCCC)SCCCC`, the AC50 was 4.08 µM (active).
For `CCCCN(CC)c1c([N+](=O)[O-])cc(C(F)(F)F)cc1[N+](=O)[O-]`, the AC50 was 20 µM (active).
With `C#CCC1=C(C)C(OC(=O)C2C(C=C(C)C)C2(C)C)CC1=O` (stereo not given) the AC50 was 33 µM (active).
`CCc1cccc(C)c1N(C(=O)CCl)C(C)COC` (stereo not given) was tested, and the AC50 was 20 µM (active).
In the case of `CCOC(=O)CC(SP(=O)(OC)OC)C(=O)OCC` (stereo not given), the outcome is reported as “inactive”.
For `CNc1cnn(-c2cccc(C(F)(F)F)c2)c(=O)c1Cl`, the AC50 was 5.37 µM (active).
`COP(=O)(NC(C)=O)SC` (stereo not given) was tested, and the outcome was “inactive”.
`CN(C)C(=O)Nc1cccc(C(F)(F)F)c1` was tested, and the AC50 was 7.21 µM (active).
For `CCCCOC(=O)[C@@H](C)Oc1ccc(Oc2ccc(C#N)cc2F)cc1`, the outcome was “inactive”.
In the case of `CCOP(=S)(OCC)OC(Cl)C(Cl)(Cl)Cl` (stereo not given), the outcome is reported as “inactive”.
For `CCOP(=O)(NC(C)C)Oc1ccc(SC)c(C)c1` (stereo not given), the outcome was “inactive”.
`COc1cccc(C(=O)NN(C(=O)c2cc(C)cc(C)c2)C(C)(C)C)c1C` was tested, and the AC50 was 10.1 µM (active).
In the case of `CCNc1nc(Cl)nc(NC(C)(C)C#N)n1`, the outcome is reported as “inactive”.
In the case of `CNC(=O)Oc1cccc2c1OC(C)(C)O2`, the outcome is reported as “inactive”.
For `CCCOCC(=Nc1ccc(Cl)cc1C(F)(F)F)n1ccnc1`, the AC50 was 6.01 µM (active).
`CNC(=O)ON=C(SC)C(=O)N(C)C` was tested, and the outcome was “inactive”.
